Laboratory results taken from PubChem BioAssay (NCI).
The panel holds about 83,000 compounds, 20% with a hit somewhere; the sample as a whole holds those more often.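 Single-concentration screen, 48 h exposure, 96-well plates. Endpoint: percent growth. Below 10 = active.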 Unmarked numbers belong to inactive results. Activity calls are given as the source filed them.

Experiments:
Assay in all cases: NCI-60 one-dose screen, 48 h (100 = growth as untreated, 0 = no growth, -100 = all killed)
Settings in all cases: 10 µM unless noted
NCI-H23 lung = test system: NCI-H23 lung
NCI-H226 lung = test system: NCI-H226 lung
NCI-H322M lung = test system: NCI-H322M lung
HOP-62 NSCLC = test system: HOP-62 NSCLC
NCI-H460 lung = test system: NCI-H460 lung
HOP-92 NSCLC = test system: HOP-92 NSCLC
NCI-H522 lung = test system: NCI-H522 lung
A549/ATCC NSCLC = test system: A549/ATCC NSCLC
786-0 renal = test system: 786-0 renal
COLO 205 colon = test system: COLO 205 colon
DU-145 prostate = test system: DU-145 prostate
K-562 leukemia = test system: K-562 leukemia
MALME-3M melanoma = test system: MALME-3M melanoma
MDA-MB-231 breast = test system: MDA-MB-231 breast
RXF 393 renal = test system: RXF 393 renal
SF-268 CNS = test system: SF-268 CNS
SF-295 CNS = test system: SF-295 CNS
SF-539 CNS = test system: SF-539 CNS
UACC-257 melanoma = test system: UACC-257 melanoma
M14 melanoma = test system: M14 melanoma

COc1ccc2nc3cc(Cl)ccc3c(NCCNc3c4ccc(Cl)cc4nc4ccc(OC)cc34)c2c1
growth (NCI-H23 lung): -73% (active) | growth (NCI-H226 lung): -54.7% (active) | growth (NCI-H322M lung): -86.6% (active) | growth (HOP-62 NSCLC): -80.4% (active) | growth (NCI-H460 lung): -68.7% (active) | growth (HOP-92 NSCLC): -72.7% (active) | growth (NCI-H522 lung): -90.7% (active) | growth (A549/ATCC NSCLC): -74.5% (active) | growth (786-0 renal): -88% (active) | growth (COLO 205 colon): -74.9% (active) | growth (DU-145 prostate): -95.4% (active) | growth (K-562 leukemia): -52.7% (active) | growth (MALME-3M melanoma): -77.4% (active) | growth (MDA-MB-231 breast): -78.9% (active) | growth (RXF 393 renal): -93% (active) | growth (SF-268 CNS): -82.6% (active) | growth (SF-295 CNS): -93.2% (active) | growth (SF-539 CNS): -85.5% (active) | growth (UACC-257 melanoma): -89.6% (active) | growth (M14 melanoma): -74.2% (active)

CC(=Nc1ccc(N(C)C)cc1)c1ccccc1
growth (NCI-H23 lung): 66.4% | growth (NCI-H226 lung): 59.3% | growth (NCI-H322M lung): 66.5% | growth (HOP-62 NSCLC): 54.2% | growth (NCI-H460 lung): 34.2% | growth (HOP-92 NSCLC): 30.8% | growth (NCI-H522 lung): 64.7% | growth (A549/ATCC NSCLC): 45.2% | growth (786-0 renal): 74.5% | growth (COLO 205 colon): 13.2% | growth (DU-145 prostate): 46.9% | growth (K-562 leukemia): 22.5% | growth (MALME-3M melanoma): 85.5% | growth (MDA-MB-231 breast): 66.5% | growth (RXF 393 renal): 72.8% | growth (SF-268 CNS): 82.3% | growth (SF-295 CNS): 44.4% | growth (SF-539 CNS): 56.7% | growth (UACC-257 melanoma): 59.4% | growth (M14 melanoma): 66.1%

CCCCCCCCCCCCCCCC[N+](C)(CCO)Cc1cnc[nH]1 (stereo not given)
growth (NCI-H23 lung): -3.12% (active) | growth (NCI-H226 lung): -4.89% (active) | growth (NCI-H322M lung): 20.3% | growth (HOP-62 NSCLC): -64.2% (active) | growth (NCI-H460 lung): -93.3% (active) | growth (HOP-92 NSCLC): -55.8% (active) | growth (NCI-H522 lung): -72.2% (active) | growth (A549/ATCC NSCLC): -36.1% (active) | growth (786-0 renal): -40.1% (active) | growth (COLO 205 colon): -100% (active) | growth (DU-145 prostate): -32% (active) | growth (K-562 leukemia): -61.6% (active) | growth (MALME-3M melanoma): -3.54% (active) | growth (MDA-MB-231 breast): -54.9% (active) | growth (RXF 393 renal): -44.7% (active) | growth (SF-268 CNS): -66.1% (active) | growth (SF-295 CNS): -31.7% (active) | growth (SF-539 CNS): -54.3% (active) | growth (UACC-257 melanoma): -34.5% (active) | growth (M14 melanoma): -41.9% (active)

Nc1nc(N)c2c(ccc3c2ccn3Cc2cccc([N+](=O)[O-])c2)n1
growth (NCI-H23 lung): -74.8% (active) | growth (NCI-H226 lung): -86.6% (active) | growth (NCI-H322M lung): -91.1% (active) | growth (HOP-62 NSCLC): -83.7% (active) | growth (NCI-H460 lung): -88.6% (active) | growth (HOP-92 NSCLC): -72.1% (active) | growth (NCI-H522 lung): -84.3% (active) | growth (A549/ATCC NSCLC): -83% (active) | growth (786-0 renal): -89.6% (active) | growth (COLO 205 colon): -88.9% (active) | growth (DU-145 prostate): -97% (active) | growth (K-562 leukemia): 31.8% | growth (MALME-3M melanoma): -82.7% (active) | growth (MDA-MB-231 breast): -87.9% (active) | growth (RXF 393 renal): -83.6% (active) | growth (SF-268 CNS): -78% (active) | growth (SF-295 CNS): -93.3% (active) | growth (SF-539 CNS): -96.7% (active) | growth (UACC-257 melanoma): -78.9% (active) | growth (M14 melanoma): -83.2% (active)

CCCCCCCCCCCCCCNCc1ccccc1
growth (NCI-H23 lung): 75.7% | growth (NCI-H226 lung): 60.1% | growth (NCI-H322M lung): 106% | growth (HOP-62 NSCLC): 94.1% | growth (NCI-H460 lung): 77.4% | growth (HOP-92 NSCLC): 48.8% | growth (NCI-H522 lung): 75.8% | growth (A549/ATCC NSCLC): 108% | growth (786-0 renal): 67.8% | growth (COLO 205 colon): -40.9% (active) | growth (DU-145 prostate): 81% | growth (K-562 leukemia): 23.8% | growth (MALME-3M melanoma): 92.6% | growth (MDA-MB-231 breast): 54.4% | growth (RXF 393 renal): 82.3% | growth (SF-268 CNS): 94.7% | growth (SF-295 CNS): 97.7% | growth (SF-539 CNS): 83.2% | growth (UACC-257 melanoma): 99.4% | growth (M14 melanoma): 81.8%

OC(CNc1ccnc2cc(Cl)ccc12)CNc1ccnc2cc(Cl)ccc12
growth (NCI-H23 lung): 72% | growth (NCI-H226 lung): 39.3% | growth (NCI-H322M lung): 52.1% | growth (HOP-62 NSCLC): 98.7% | growth (NCI-H460 lung): 63.5% | growth (HOP-92 NSCLC): 77.6% | growth (NCI-H522 lung): -3.14% (active) | growth (A549/ATCC NSCLC): 95.3% | growth (786-0 renal): 95.5% | growth (COLO 205 colon): -55.4% (active) | growth (DU-145 prostate): 57.4% | growth (K-562 leukemia): 2.44% (active) | growth (MALME-3M melanoma): -77.9% (active) | growth (MDA-MB-231 breast): -56.5% (active) | growth (RXF 393 renal): 97.4% | growth (SF-268 CNS): 82.2% | growth (SF-295 CNS): 71.6% | growth (SF-539 CNS): -79.8% (active) | growth (UACC-257 melanoma): 93.5% | growth (M14 melanoma): 20.1%

CN(C)c1ccc(C(=C2C=CC(=[N+](C)C)C=C2)c2ccc(N(C)C)cc2)cc1 (tested in a mixture with another compound)
growth (NCI-H23 lung): -49% (active) | growth (NCI-H226 lung): -60% (active) | growth (NCI-H322M lung): -27.7% (active) | growth (HOP-62 NSCLC): -34.2% (active) | growth (NCI-H460 lung): -75.1% (active) | growth (HOP-92 NSCLC): -66.8% (active) | growth (NCI-H522 lung): -47% (active) | growth (A549/ATCC NSCLC): -18.2% (active) | growth (786-0 renal): -90.4% (active) | growth (COLO 205 colon): -97.7% (active) | growth (DU-145 prostate): -99.4% (active) | growth (K-562 leukemia): -55.3% (active) | growth (MALME-3M melanoma): -62.7% (active) | growth (MDA-MB-231 breast): -60.9% (active) | growth (RXF 393 renal): -70.1% (active) | growth (SF-268 CNS): -92.2% (active) | growth (SF-295 CNS): -45.1% (active) | growth (SF-539 CNS): -94.2% (active) | growth (UACC-257 melanoma): -67.4% (active) | growth (M14 melanoma): -63.2% (active)
